Measurements from PubChem BioAssay (EPA / NIEHS).
The source made the active and inactive calls. The calls were made as follows: active = hit-call score of the fitted dose curve at least 0.9, where 1 is the maximum; inactive = score below 0.9.

Legend:
[1] = ATG_CRE_CIS: Attagene CIS-FACTORIAL HepG2 Assay for human cAMP Responsive Element (CRE) binding protein 3 (AID 2282926); conditions: HepG2 CRE cis-reporter, Attagene multiplexed mRNA; actives raise or lower the signal
Method in brief: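 HepG2 cells transiently transfected with a multiplexed reporter library (CRE-driven unit among them) were dosed for 24 h. Reporter mRNA was quantified by RT-PCR, fluorescent labelling, HpaI digestion and capillary electrophoresis, with bidirectional fitting against DMSO baseline.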

[2] = biological target: CCAAT/enhancer-binding protein beta (Homo sapiens) (UniProt P17676); assay: ATG_C_EBP_CIS: Attagene CIS-FACTORIAL HepG2 Assay for human CCAAT/Enhancer Binding Protein (C/EBP) beta (AID 2282927); conditions: HepG2 Attagene cis-factorial transcription factor reporter; actives raise or lower the signal
Method in brief: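 Chemical-treated HepG2 cells (24 h) bearing cis-regulated reporter constructs were processed for total RNA, then reverse transcription, PCR amplification, fluorescent primer extension and fragment analysis; gain- and loss-of-signal were fitted against DMSO.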

[3] = ATG_DR4_LXR_CIS: Attagene CIS-FACTORIAL HepG2 Assay for human Liver X Receptor (LXR), DR4 submotif (AID 2282929); conditions: HepG2 Attagene DR4 cis-reporter, mRNA transcription; actives raise or lower the signal
Method in brief: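 Endogenous factor activity at a DR4 cis-element is read as reporter mRNA in transiently transfected HepG2 cells. Exposure lasts 24 h; transcripts are amplified, fluorescently labelled and sized by capillary electrophoresis, with DMSO as baseline.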

[4] = biological target: Aryl hydrocarbon receptor (Homo sapiens) (UniProt P35869); assay: ATG_Ahr_CIS: Attagene CIS-FACTORIAL HepG2 Assay for human Aryl Hydrocarbon Receptor (Ahr) (AID 2282930); conditions: HepG2 AhR cis-factorial reporter transcription; actives raise or lower the signal
Method in brief: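 Following 24 h of chemical dosing, transfected HepG2 liver cells with cis-driven reporter units were lysed for RNA; reporter mRNA was quantified via RT-PCR and capillary electrophoresis, and responses fitted bidirectionally from DMSO.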

[5] = ATG_AP_1_CIS: Attagene CIS-FACTORIAL HepG2 Assay for human Activator Protein 1 (AP-1) (AID 2282931); conditions: HepG2 Attagene cis-factorial AP-1 reporter mRNA; actives raise or lower the signal
Method in brief: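 Fluorescence of labelled PCR fragments separated by capillary electrophoresis gives reporter mRNA levels. HepG2 with transfected cis-regulated reporter units, 24 h exposure; DMSO serves as baseline for bidirectional curve fits.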

[6] = ATG_AP_2_CIS: Attagene CIS-FACTORIAL HepG2 Assay for human Activator Protein 2 (AP-2) (AID 2282932); conditions: HepG2 AP-2 cis-reporter, Attagene transcription factor profiling; actives raise or lower the signal
Method in brief: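 HepG2 cells were transiently transfected with multiple cis-promoter reporter transcription units and dosed for 24 h. Reporter mRNA was measured by RT-PCR with capillary electrophoresis fluorescence; bidirectional fits relative to DMSO baseline.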

[7] = ATG_BRE_CIS: Attagene CIS-FACTORIAL HepG2 Assay for human Bone Morphogenetic Protein (BMP) Response Element (BRE) (AID 2282933); conditions: HepG2 BMP response element reporter, Attagene transcription factor profiling; actives raise or lower the signal
Method in brief: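 Fluorescence-labelled reporter cDNA fragments, separated by capillary electrophoresis, gave the signal for this component of a 52-readout multiplex. HepG2 cells were transfected, exposed to chemicals for 24 h, and compared with DMSO using bidirectional fitting.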

[8] = biological target: Retinoic acid receptor alpha (Homo sapiens) (UniProt P10276); assay: ATG_DR5_RAR_CIS: Attagene CIS-FACTORIAL HepG2 Assay for human Retinoic Acid Receptor Alpha (RARE), DR5 submotif (AID 2282934); conditions: HepG2 Attagene cis-factorial RARE DR5 reporter, mRNA; actives raise or lower the signal;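 as to AC50: reporter responds to endogenous RAR alpha beta and gamma in HepG2 not RARA alone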
Method in brief: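 Transfected HepG2 reporter cells are exposed to chemicals for 24 h. Then RNA is extracted and the DR5 element reporter transcript is measured by RT-PCR and capillary electrophoresis, with bidirectional curve fitting relative to DMSO.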

[9] = biological target: Transcription factor E2F1 (Homo sapiens) (UniProt Q01094); assay: ATG_E2F_CIS: Attagene CIS-FACTORIAL HepG2 Assay for human E2F Transcription Factor 1 (AID 2282935); conditions: HepG2 Attagene cis-reporter, E2F reporter RNA transcripts; actives raise or lower the signal
Method in brief: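 HepG2 cells transiently transfected with multiplexed cis-element reporter units, dosed for 24 h. Reporter mRNA measured by RT-PCR, 6-FAM primer-extension labeling, HpaI digestion and capillary electrophoresis; bidirectional fit versus DMSO baseline.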

[10] = ATG_CMV_CIS: Attagene CIS-FACTORIAL HepG2 Assay for human CMV (Internal Marker) (AID 2282928); conditions: HepG2 CMV promoter reporter, transcription factor profiling; actives raise or lower the signal;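 also: endpoint acts as a background internal control marker rather than a target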
Method in brief: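 HepG2 cells transiently transfected with multiple cis-regulated reporter units; 24 h compound exposure. Reporter mRNA quantified by RT-PCR, 6-FAM primer-extension labeling, HpaI digestion and capillary electrophoresis; bidirectional fitting against DMSO baseline.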

Measured: AC50

Sequence of Retinoic acid receptor alpha (Homo sapiens) (P10276 whole entry, looked up): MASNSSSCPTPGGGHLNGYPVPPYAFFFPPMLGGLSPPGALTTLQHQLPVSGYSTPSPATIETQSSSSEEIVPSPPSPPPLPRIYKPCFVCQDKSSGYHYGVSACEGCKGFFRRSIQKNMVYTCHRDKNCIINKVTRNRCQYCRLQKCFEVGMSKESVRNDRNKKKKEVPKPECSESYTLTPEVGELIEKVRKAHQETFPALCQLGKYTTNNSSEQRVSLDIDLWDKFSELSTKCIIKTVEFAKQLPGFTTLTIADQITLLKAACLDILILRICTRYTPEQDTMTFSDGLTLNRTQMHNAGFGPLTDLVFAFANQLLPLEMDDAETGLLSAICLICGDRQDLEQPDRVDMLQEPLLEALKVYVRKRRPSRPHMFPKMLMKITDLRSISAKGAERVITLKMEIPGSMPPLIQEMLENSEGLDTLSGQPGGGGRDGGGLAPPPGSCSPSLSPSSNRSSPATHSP
Sequence of Transcription factor E2F1 (Homo sapiens) (Q01094 whole entry, looked up): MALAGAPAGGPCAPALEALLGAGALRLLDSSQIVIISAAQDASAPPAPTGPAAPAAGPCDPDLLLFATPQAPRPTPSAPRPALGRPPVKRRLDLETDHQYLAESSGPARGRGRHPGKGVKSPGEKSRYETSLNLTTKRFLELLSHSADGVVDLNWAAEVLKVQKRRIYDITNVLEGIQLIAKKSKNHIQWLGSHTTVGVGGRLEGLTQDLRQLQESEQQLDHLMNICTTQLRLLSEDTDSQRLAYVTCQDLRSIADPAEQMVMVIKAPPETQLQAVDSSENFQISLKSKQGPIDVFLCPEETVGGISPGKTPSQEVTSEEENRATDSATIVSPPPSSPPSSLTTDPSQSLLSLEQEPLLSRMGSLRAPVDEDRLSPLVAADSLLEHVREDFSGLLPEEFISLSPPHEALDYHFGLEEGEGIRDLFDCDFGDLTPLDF
Sequence of CCAAT/enhancer-binding protein beta (Homo sapiens) (P17676 whole entry, looked up, the tested form may be a part): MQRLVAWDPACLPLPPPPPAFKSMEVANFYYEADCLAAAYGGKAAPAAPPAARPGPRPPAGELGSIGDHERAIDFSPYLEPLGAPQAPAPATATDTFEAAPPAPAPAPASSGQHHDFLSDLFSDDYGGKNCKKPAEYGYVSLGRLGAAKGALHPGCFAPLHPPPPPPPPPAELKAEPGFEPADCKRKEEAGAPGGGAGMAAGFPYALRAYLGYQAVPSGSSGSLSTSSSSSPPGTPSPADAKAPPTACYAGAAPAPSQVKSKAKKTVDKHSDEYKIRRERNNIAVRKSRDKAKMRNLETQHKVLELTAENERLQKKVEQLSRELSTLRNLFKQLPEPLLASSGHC
Sequence of Aryl hydrocarbon receptor (Homo sapiens) (P35869 whole entry, looked up): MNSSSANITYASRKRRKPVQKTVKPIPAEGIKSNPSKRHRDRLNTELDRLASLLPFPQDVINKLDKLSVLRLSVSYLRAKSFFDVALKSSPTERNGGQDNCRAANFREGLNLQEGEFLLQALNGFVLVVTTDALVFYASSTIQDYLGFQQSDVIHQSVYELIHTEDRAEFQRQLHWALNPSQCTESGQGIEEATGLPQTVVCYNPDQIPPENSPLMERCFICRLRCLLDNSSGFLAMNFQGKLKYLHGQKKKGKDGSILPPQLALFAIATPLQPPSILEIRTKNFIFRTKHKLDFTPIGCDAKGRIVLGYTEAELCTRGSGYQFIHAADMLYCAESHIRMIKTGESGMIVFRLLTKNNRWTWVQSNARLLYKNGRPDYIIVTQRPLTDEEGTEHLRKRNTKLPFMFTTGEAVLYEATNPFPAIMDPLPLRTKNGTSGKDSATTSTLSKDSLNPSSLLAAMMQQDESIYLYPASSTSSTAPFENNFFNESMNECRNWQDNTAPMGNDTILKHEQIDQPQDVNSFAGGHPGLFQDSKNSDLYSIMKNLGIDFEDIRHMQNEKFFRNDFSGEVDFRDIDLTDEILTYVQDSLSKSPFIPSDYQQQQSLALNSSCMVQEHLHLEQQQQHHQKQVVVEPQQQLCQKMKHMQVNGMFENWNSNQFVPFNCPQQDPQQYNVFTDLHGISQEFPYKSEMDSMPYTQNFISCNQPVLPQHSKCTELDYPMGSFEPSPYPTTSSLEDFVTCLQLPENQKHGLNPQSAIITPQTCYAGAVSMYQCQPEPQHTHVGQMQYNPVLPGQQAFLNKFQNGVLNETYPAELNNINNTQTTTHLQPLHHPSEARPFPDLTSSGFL

C[N+](C)(C)CCCCCC[N+](C)(C)C
inactive: [1] | [2] | [3] | [4] | [5] | [6] | [7] | [8] | [9]

NC(=S)NNC(N)=S
inactive: [1] | [2] | [3] | [4] | [5] | [6] | [7] | [8] | [9]

CCCCCCOC(=O)C(C)C
inactive: [1] | [2] | [3] | [4] | [5] | [6] | [7] | [8] | [9]

COC(=O)Nc1ccc(Cl)c(Cl)c1
inactive: [1] | [2] | [6] | [7] | [8] | [9]
active: [3] 26.2 µM | [4] 55.7 µM | [5] 172 µM

O=C1OC(=O)c2c(Br)c(Br)c(Br)c(Br)c21
inactive: [1] | [2] | [3] | [4] | [5] | [6] | [9]

ClC(c1ccccc1)(c1ccccc1)c1ccccc1
active: [3] 5.95 µM
inactive: [1] | [2] | [4] | [5] | [6] | [7] | [9]

COC(=O)C=C(C)CCC=C(C)C
inactive: [1] | [2] | [3] | [4] | [5] | [6] | [7] | [8] | [9]

O=C(O)CNc1ccccc1
active: [4] 15.1 µM
inactive: [1] | [2] | [3] | [5] | [6] | [7] | [8] | [9]

Cc1ccc(C)o1
inactive: [1] | [2] | [3] | [4] | [5] | [6] | [7] | [8] | [9]

C[C@H]1C[C@@H](O)CC(C)(C)C1
inactive: [1] | [2] | [3] | [4] | [5] | [6] | [7] | [8] | [9]

O=[N+]([O-])c1ccc(O)cc1C(F)(F)F
inactive: [3] | [8] | [9]
active: [1] 48 µM | [2] 58.8 µM | [4] 53.8 µM | [5] 71.8 µM | [6] 26.4 µM | [7] 37.5 µM

COC(CC(C)CCCC(C)(C)O)OC (stereo not drawn)
inactive: [1] | [2] | [3] | [4] | [5] | [6] | [7] | [8] | [9]

CC(C)=CCCC(C)CCOC=O (stereo not drawn)
inactive: [1] | [2] | [3] | [4] | [5] | [6] | [7] | [8] | [9]

O=P(O)(O)O
inactive: [1] | [2] | [3] | [4] | [6] | [7] | [9]

CCCCCCCCCCCC(=O)OCC(O)CO (stereo not drawn)
active: [1] 48.2 µM | [4] 21.3 µM | [5] 158 µM | [8] 100 µM
inactive: [2] | [3] | [6] | [7] | [9]

C[C@H]1O[C@@H](O[C@H]2[C@@H](O)C[C@H](O[C@H]3[C@@H](O)C[C@H](O[C@H]4CC[C@@]5(C)[C@H](CC[C@@H]6[C@@H]5C[C@@H](O)[C@]5(C)[C@@H](C7=CC(=O)OC7)CC[C@]65O)C4)O[C@@H]3C)O[C@@H]2C)C[C@H](O)[C@@H]1O
inactive: [4] | [5] | [7] | [8] | [9]
active: [1] 0.0776 µM | [2] 0.0593 µM | [3] 0.11 µM | [6] 0.0857 µM

CCCCCCCCCCCCCC(=O)OCC(O)CO (stereo not drawn)
inactive: [1] | [10] | [3] | [4] | [5] | [6] | [7] | [8] | [9]
